# Experimental data published in PMC7862700, “An all-to-all approach to the identification of sequence-specific readers for epigenetic DNA modifications on cytosine”.
# How the values were obtained:
# Test in all cases: DAPPL (digital affinity profiling via proximity ligation, sequencing); 10 mM Tris-HCl pH 7.5, 50 mM NaCl, 1 mM DTT, 4% glycerol, room temperature, 30 min; GST-TFs on glutathione beads, 16-mer random dsDNA library, 0.1% formaldehyde crosslink after washing; high values mean tight binding
# Conditions in all cases: protein: recombinant; tags: N-terminal GST; dsDNA, one strand shown
# FLI1 = biological target: T1, FLI1 (Homo sapiens, UniProt Q01543 1-452)
# T1 sequence: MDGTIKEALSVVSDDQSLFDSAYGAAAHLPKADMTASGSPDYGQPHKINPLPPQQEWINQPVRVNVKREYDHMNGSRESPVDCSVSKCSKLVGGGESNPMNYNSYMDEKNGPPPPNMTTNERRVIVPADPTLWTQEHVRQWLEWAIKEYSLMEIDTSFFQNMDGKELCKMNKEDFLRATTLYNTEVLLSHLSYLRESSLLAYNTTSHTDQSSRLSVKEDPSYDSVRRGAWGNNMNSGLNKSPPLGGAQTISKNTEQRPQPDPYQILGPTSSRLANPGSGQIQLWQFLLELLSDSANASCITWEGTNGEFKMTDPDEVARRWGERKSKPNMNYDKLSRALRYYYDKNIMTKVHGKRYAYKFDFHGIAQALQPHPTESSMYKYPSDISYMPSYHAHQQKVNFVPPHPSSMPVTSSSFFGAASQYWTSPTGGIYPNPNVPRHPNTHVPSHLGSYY
# Method in brief: (§1)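 Sequencing on an Illumina NextSeq500 followed washing, crosslinking with 0.1% formaldehyde, proximity ligation (BsaI/T4 ligase, 1 h, 37 °C) and PCR amplification of pools that had been incubated for 30 min at room temperature with 200 nmole of a random double-stranded 16-mer DNA library in Tris/NaCl/DTT/glycerol buffer. Each pool held DNA-barcoded human transcription factors, expressed in yeast as GST fusions and captured on glutathione beads, plus a tag-only sample. Binding signal is a hexamer's read frequency for a factor divided by its frequency in the tag-only sample.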
# ELK1 = biological target: T2, ELK1 (Homo sapiens, UniProt P19419 1-428)
# T2 sequence: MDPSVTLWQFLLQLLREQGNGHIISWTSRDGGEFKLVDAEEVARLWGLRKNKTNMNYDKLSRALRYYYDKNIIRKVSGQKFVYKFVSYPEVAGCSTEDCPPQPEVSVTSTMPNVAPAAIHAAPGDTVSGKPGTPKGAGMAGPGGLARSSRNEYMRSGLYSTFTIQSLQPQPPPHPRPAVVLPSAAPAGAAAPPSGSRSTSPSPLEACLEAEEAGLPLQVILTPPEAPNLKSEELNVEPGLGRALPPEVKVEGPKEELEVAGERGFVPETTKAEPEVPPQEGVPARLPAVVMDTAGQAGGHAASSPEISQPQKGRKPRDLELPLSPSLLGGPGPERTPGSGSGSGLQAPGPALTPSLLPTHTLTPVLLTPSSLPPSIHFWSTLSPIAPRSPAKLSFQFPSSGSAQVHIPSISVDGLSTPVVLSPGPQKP
# Method in brief: as §1
# GABPA = biological target: T3, GABPA (Homo sapiens, UniProt Q06546 1-454)
# T3 sequence: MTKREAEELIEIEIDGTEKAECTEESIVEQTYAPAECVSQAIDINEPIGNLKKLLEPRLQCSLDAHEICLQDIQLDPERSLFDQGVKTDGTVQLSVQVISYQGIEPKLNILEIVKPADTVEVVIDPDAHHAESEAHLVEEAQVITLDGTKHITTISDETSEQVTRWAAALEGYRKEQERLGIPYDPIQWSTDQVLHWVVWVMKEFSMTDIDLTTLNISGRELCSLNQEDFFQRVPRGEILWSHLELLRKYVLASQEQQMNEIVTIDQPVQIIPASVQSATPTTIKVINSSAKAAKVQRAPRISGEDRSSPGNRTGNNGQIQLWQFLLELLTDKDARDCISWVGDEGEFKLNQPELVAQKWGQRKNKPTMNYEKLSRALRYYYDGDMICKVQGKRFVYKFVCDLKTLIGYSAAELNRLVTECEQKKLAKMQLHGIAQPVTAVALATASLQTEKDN
# Method in brief: as §1
# ERG = biological target: T4, ERG (Homo sapiens, UniProt P11308 1-479)
# T4 sequence: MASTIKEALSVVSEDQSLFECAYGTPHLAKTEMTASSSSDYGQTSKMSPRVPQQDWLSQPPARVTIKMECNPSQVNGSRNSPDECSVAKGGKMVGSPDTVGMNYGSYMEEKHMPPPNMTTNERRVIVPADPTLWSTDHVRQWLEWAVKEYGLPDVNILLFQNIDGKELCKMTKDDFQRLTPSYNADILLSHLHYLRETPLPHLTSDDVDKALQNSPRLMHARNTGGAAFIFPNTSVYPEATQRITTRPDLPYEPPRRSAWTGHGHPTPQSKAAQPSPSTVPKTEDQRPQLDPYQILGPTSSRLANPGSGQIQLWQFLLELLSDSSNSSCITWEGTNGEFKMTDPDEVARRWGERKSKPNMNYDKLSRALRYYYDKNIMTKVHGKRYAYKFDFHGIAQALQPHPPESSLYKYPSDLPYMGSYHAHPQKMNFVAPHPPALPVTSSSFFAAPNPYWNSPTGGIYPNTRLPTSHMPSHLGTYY
# Method in brief: as §1
# ELF1 = ELF1 (Homo sapiens, UniProt P32519 1-619)
# Method in brief: as §1
# EHF = biological target: T5, EHF (Homo sapiens, UniProt Q9NZC4 1-300)
# T5 sequence: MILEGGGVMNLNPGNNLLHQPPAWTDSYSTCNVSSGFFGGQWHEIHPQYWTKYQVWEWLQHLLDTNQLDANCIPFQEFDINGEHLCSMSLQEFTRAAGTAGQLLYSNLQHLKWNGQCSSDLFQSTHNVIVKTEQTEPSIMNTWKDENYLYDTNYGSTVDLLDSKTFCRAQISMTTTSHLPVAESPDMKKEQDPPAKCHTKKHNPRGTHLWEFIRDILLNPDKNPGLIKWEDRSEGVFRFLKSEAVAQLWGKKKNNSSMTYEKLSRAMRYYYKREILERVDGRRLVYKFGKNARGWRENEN
# Method in brief: as §1
# SPI1 = SPI1 (Homo sapiens, UniProt P17947 1-270)
# Method in brief: as §1
# SPIB = SPIB (Homo sapiens, UniProt Q01892 1-262)
# Method in brief: as §1
# ELK3 = biological target: T6, ELK3 (Homo sapiens, UniProt P41970 1-407)
# T6 sequence: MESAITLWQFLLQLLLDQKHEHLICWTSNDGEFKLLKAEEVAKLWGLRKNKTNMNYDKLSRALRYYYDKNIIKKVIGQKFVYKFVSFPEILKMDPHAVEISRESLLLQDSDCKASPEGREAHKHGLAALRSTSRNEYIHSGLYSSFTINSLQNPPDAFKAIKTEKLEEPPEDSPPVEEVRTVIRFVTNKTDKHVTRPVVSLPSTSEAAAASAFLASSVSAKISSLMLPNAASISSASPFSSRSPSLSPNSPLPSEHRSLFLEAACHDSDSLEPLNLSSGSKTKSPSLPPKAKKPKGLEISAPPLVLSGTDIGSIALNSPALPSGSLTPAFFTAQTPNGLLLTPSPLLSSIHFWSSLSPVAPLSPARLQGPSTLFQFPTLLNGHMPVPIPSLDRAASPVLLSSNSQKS
# Method in brief: as §1
# Chain of ELF1 (P32519 whole entry): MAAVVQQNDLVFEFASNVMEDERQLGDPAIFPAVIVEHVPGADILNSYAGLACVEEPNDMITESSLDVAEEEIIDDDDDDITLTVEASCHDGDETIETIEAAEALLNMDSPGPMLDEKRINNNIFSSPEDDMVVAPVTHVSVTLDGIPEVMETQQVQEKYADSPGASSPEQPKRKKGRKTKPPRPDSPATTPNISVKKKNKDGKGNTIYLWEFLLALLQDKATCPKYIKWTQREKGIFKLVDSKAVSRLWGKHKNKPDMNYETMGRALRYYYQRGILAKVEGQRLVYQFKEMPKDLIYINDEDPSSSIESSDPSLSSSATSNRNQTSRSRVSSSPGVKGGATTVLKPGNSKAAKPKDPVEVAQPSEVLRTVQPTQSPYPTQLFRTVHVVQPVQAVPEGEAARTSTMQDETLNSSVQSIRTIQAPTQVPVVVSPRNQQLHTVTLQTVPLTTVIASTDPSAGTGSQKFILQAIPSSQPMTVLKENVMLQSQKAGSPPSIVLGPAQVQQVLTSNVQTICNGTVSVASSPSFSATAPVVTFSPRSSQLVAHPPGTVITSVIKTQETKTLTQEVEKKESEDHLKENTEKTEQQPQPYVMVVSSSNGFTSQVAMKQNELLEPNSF
# Chain of SPIB (Q01892 whole entry): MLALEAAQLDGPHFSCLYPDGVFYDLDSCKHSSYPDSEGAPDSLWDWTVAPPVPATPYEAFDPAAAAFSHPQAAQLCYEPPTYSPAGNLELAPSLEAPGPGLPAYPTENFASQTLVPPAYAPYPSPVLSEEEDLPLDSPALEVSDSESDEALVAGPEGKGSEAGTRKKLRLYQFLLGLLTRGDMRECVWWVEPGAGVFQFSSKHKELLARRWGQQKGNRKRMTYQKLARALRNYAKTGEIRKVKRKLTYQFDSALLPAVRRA
Sequence,binding signal (FLI1),binding signal (ELK1),binding signal (GABPA),binding signal (ERG),binding signal (ELF1),binding signal (EHF),binding signal (SPI1),binding signal (SPIB),binding signal (ELK3)
ATGGGT,"1.39 fold enrichment (6-mer frequency, TF over GST control)","1.37 fold enrichment (6-mer frequency, TF over GST control)","1.28 fold enrichment (6-mer frequency, TF over GST control)","1.43 fold enrichment (6-mer frequency, TF over GST control)","1.3 fold enrichment (6-mer frequency, TF over GST control)","1.46 fold enrichment (6-mer frequency, TF over GST control)","1.21 fold enrichment (6-mer frequency, TF over GST control)","1.29 fold enrichment (6-mer frequency, TF over GST control)","1.44 fold enrichment (6-mer frequency, TF over GST control)"
CGATAT,"1.14 fold enrichment (6-mer frequency, TF over GST control)","1.03 fold enrichment (6-mer frequency, TF over GST control)","1.08 fold enrichment (6-mer frequency, TF over GST control)","1.03 fold enrichment (6-mer frequency, TF over GST control)","1.12 fold enrichment (6-mer frequency, TF over GST control)","1.1 fold enrichment (6-mer frequency, TF over GST control)","1.03 fold enrichment (6-mer frequency, TF over GST control)","1.02 fold enrichment (6-mer frequency, TF over GST control)","1.06 fold enrichment (6-mer frequency, TF over GST control)"
CCGCTA,"1.45 fold enrichment (6-mer frequency, TF over GST control)","1.37 fold enrichment (6-mer frequency, TF over GST control)","1.2 fold enrichment (6-mer frequency, TF over GST control)","1.37 fold enrichment (6-mer frequency, TF over GST control)","1.27 fold enrichment (6-mer frequency, TF over GST control)","1.41 fold enrichment (6-mer frequency, TF over GST control)","1.51 fold enrichment (6-mer frequency, TF over GST control)","1.46 fold enrichment (6-mer frequency, TF over GST control)","1.37 fold enrichment (6-mer frequency, TF over GST control)"
AAGCGC,"1.2 fold enrichment (6-mer frequency, TF over GST control)","1.11 fold enrichment (6-mer frequency, TF over GST control)","1.12 fold enrichment (6-mer frequency, TF over GST control)","1.13 fold enrichment (6-mer frequency, TF over GST control)","1.15 fold enrichment (6-mer frequency, TF over GST control)","1.19 fold enrichment (6-mer frequency, TF over GST control)","1.07 fold enrichment (6-mer frequency, TF over GST control)","1.23 fold enrichment (6-mer frequency, TF over GST control)","1.19 fold enrichment (6-mer frequency, TF over GST control)"
TACATC,"1.63 fold enrichment (6-mer frequency, TF over GST control)","1.67 fold enrichment (6-mer frequency, TF over GST control)","1.51 fold enrichment (6-mer frequency, TF over GST control)","1.65 fold enrichment (6-mer frequency, TF over GST control)","1.53 fold enrichment (6-mer frequency, TF over GST control)","1.6 fold enrichment (6-mer frequency, TF over GST control)","1.57 fold enrichment (6-mer frequency, TF over GST control)","1.65 fold enrichment (6-mer frequency, TF over GST control)","1.74 fold enrichment (6-mer frequency, TF over GST control)"
AACTTG,"1.26 fold enrichment (6-mer frequency, TF over GST control)","1.2 fold enrichment (6-mer frequency, TF over GST control)","1.18 fold enrichment (6-mer frequency, TF over GST control)","1.11 fold enrichment (6-mer frequency, TF over GST control)","1.21 fold enrichment (6-mer frequency, TF over GST control)","1.14 fold enrichment (6-mer frequency, TF over GST control)","1.15 fold enrichment (6-mer frequency, TF over GST control)","1.19 fold enrichment (6-mer frequency, TF over GST control)","1.08 fold enrichment (6-mer frequency, TF over GST control)"
ACCACT,"1.28 fold enrichment (6-mer frequency, TF over GST control)","1.22 fold enrichment (6-mer frequency, TF over GST control)","1.35 fold enrichment (6-mer frequency, TF over GST control)","1.27 fold enrichment (6-mer frequency, TF over GST control)","1.31 fold enrichment (6-mer frequency, TF over GST control)","1.25 fold enrichment (6-mer frequency, TF over GST control)","1.38 fold enrichment (6-mer frequency, TF over GST control)","1.19 fold enrichment (6-mer frequency, TF over GST control)","1.21 fold enrichment (6-mer frequency, TF over GST control)"
ACGTAC,"1.24 fold enrichment (6-mer frequency, TF over GST control)","1.16 fold enrichment (6-mer frequency, TF over GST control)","1.13 fold enrichment (6-mer frequency, TF over GST control)","1.08 fold enrichment (6-mer frequency, TF over GST control)","1.16 fold enrichment (6-mer frequency, TF over GST control)","1.15 fold enrichment (6-mer frequency, TF over GST control)","1.18 fold enrichment (6-mer frequency, TF over GST control)","1.11 fold enrichment (6-mer frequency, TF over GST control)","1.19 fold enrichment (6-mer frequency, TF over GST control)"
